Pf growth 48h – inhibits P. falciparum growth in the first generation, 48 h | P. falciparum luciferase growth in erythrocytes, 48 h | Potency, µM (titrated, usually from 28.7 µM), without a hit: top-dose activity change, negative = inhibition, hits mostly inhibitors | hit rate 5.9% among 310,000 | AID 504832; also: potency is read from the fitted curve at half-maximal effect; % is scaled to controls: 0 for no effect and ±100 for the full control effect
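Growth was read as firefly luciferase luminescence after a 48 h, 37 C, 5% CO2 exposure of compounds to reporter-bearing P. falciparum cultures (0.1% parasitemia, 2% hematocrit final) in Albumax-supplemented RPMI 1640.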
LmPK inh – blocks Leishmania mexicana pyruvate kinase activity; Q27686; purified LmPK, Kinase-Glo ATP luminescence, 1 h; Potency, µM (series often up to 57.5 µM), without a hit: at the top dose activity change, negative = inhibition, hits mostly inhibitors; hit rate 0.37% among 290,000; AID 1721; also: potency is read from the fitted curve at half-maximal effect; % is scaled to controls: 0 for no effect and ±100 for the full control effect
Target sequence (Q27686 whole entry, looked up): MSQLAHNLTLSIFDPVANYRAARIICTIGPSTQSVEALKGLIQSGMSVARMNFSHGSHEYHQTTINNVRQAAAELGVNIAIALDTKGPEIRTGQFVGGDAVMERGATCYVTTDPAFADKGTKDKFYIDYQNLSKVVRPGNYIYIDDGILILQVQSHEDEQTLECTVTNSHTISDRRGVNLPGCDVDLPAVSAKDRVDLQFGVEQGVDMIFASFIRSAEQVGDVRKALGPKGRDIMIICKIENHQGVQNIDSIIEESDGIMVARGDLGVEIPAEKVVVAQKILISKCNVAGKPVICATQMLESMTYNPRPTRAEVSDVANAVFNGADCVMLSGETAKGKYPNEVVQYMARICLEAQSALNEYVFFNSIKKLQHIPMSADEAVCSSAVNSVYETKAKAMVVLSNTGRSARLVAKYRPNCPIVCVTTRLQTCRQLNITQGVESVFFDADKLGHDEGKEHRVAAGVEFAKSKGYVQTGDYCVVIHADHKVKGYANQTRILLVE
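In 50 mM imidazole pH 7.2 with 7 mM MgCl2, LmPK (0.1 nM) turned over PEP (0.5 mM) and ADP (0.1 mM) for 1 h at room temperature. Luciferase read-out of ATP.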
CHX counter – counter-screen hit for Shiga toxin inhibitors, cycloheximide; cell reporter, cycloheximide protein synthesis inhibition counterscreen; hit rate 12% among 300,000; max response, %; in the data active = max response mostly above about 13%, no sharp cut-off; inactive = mostly below about 14%; also: read at 38.3 µM for the half of the compounds with a filed dose; 0% is about no effect
Pf growth 96h – P. falciparum growth inhibition at 96 hours | P. falciparum luciferase reporter growth, 96 h | Potency, µM (doses to about 28.7 µM), without a hit: at the top dose activity change, negative = inhibition, most hits filed as inhibitors | hit rate 6.9% among 320,000; also: potency is read from the fitted curve at half-maximal effect; % is scaled to controls: 0 for no effect and ±100 for the full control effect
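Parasite growth measured via integrated firefly luciferase reporter in P. falciparum. Infected erythrocytes at 2% hematocrit, 0.05% parasitemia final were treated 96 hours at 37 C under 5% CO2, and luminescence was read.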
Shiga toxin inh – inhibitors of Shiga toxin in Vero cells; Vero cells, Shiga toxin protein synthesis inhibition reporter; inhibition, % at 38.7 µM; hit rate 9.2% among 290,000; AID 2315; in the data active = inhibition mostly above about 28%, no sharp cut-off; inactive = mostly below about 43%; also: 0% is about no effect
* = called active by the depositor; [ ] = another dose, or the depositor's remark. A selection: hits, their analogues and other compounds. The true share with any hit is near 22%. Unless noted, calls follow the shape of the dose curve; as a rule, active = well fitted inhibition curve with a large enough effect; inconclusive = small, poorly fitted or top-dose-only effect, or another doubt; inactive = no such curve, though single readings can be large or run the other way.

What do the screens show for `NC(=O)COc1cccc2cccnc12`?
LmPK inh: 5.9%; CHX counter: 1.5; Pf growth 96h: 17.2%; Shiga toxin inh: -18.5

What do the screens show for `O=C(CCS(=O)(=O)c1ccccc1)Nc1cccc2c1C(=O)NC2=O`?
Pf growth 48h: -1.7%; LmPK inh: -2.1%; CHX counter: 22.4; Pf growth 96h: -13.3%; Shiga toxin inh: -0.6

How did CCOc1ccc(-n2c(SCc3ccc([N+](=O)[O-])cc3)nnc2-c2ccc(OC)cc2)cc1 do in these assays?
Pf growth 48h: inconclusive; LmPK inh: -6.3%; CHX counter: 5.4; Pf growth 96h: 8.28µM*; Shiga toxin inh: -1.1

Results for CCOC(=O)C(C#N)c1ccccn1 (stereo not drawn) ?
Pf growth 48h: 63.9%; LmPK inh: -23.6%; CHX counter: 29.4*; Pf growth 96h: 24.3%; Shiga toxin inh: 64.0

How did COc1cccc(C2=NC(C)(C)NC(c3ccccc3O)C2)c1 (stereo not drawn) do in these assays?
Pf growth 48h: 9.28µM*; LmPK inh: -5.0%; CHX counter: 33.9*; Pf growth 96h: 0.0%; Shiga toxin inh: 56.0*

How did Cc1ccc(OCCN(C)C(=O)C2CCC(=O)N(CC3CCCCC3)C2)cc1 (stereo not drawn) do in these assays?
Pf growth 48h: inconclusive; LmPK inh: 0.4%; CHX counter: -3.1; Pf growth 96h: inconclusive; Shiga toxin inh: 10.1

How did Cn1c(N)c(C(=O)COC(=O)C2(c3ccc(Cl)cc3)CCCC2)c(=O)n(C)c1=O do in these assays?
Pf growth 48h: 3.7µM*; LmPK inh: 5.5%; CHX counter: 0.7; Shiga toxin inh: 23.2

What do the screens show for `CN(C(=O)C1CCC(CNS(=O)(=O)c2cccc3cccnc23)CC1)C1CCCCC1` (stereo not drawn)?
Pf growth 48h: inconclusive; LmPK inh: -0.9%; CHX counter: 2.1; Pf growth 96h: inconclusive; Shiga toxin inh: -2.1

What do the screens show for `COc1cc(Cl)ccc1OCc1cc(C(=O)N2CCCCC2c2cccnc2)no1` (stereo not drawn)?
Pf growth 48h: inconclusive; LmPK inh: 7.2%; CHX counter: 17.1*; Pf growth 96h: inconclusive; Shiga toxin inh: 31.7

Results for CC(=O)Nc1ccc(Cc2ccc3[nH]c(=O)cc(C)c3c2)cc1 ?
Pf growth 48h: 10.8%; LmPK inh: 2.2%; CHX counter: -1.5; Pf growth 96h: -23.4%; Shiga toxin inh: 4.4

How did CC(=O)c1ccc(Oc2ccc(C(C)=O)cc2)cc1 do in these assays?
Pf growth 48h: 135.2%; LmPK inh: 6.1%; CHX counter: 17.3*; Pf growth 96h: inconclusive; Shiga toxin inh: 83.0

Results for Oc1ccc(Cl)cc1N=Cc1sc2ccccc2c1Cl ?
Pf growth 48h: inconclusive; LmPK inh: 3.0%; CHX counter: 41.4*; Pf growth 96h: 2.33µM*; Shiga toxin inh: 60.5*

What do the screens show for `Cc1ccc(NC(=O)CN(C)C(=O)c2cccc(S(=O)(=O)NCc3ccco3)c2)cc1`?
Pf growth 48h: -6.1%; Pf growth 96h: 9.28µM*

What do the screens show for `CC(C)Oc1ccc(S(=O)(=O)N2CCOCC2)cc1NC(=O)c1ccc(N2CCCC2=O)cc1`?
Pf growth 48h: 4.15µM*; LmPK inh: -1.7%; CHX counter: -1.0; Pf growth 96h: 1.31µM*; Shiga toxin inh: -9.4

How did CSc1nc(-c2ccccc2)nn1C(=O)c1ccc(Cl)cc1 do in these assays?
Pf growth 48h: 28.1%; LmPK inh: 1.3%; CHX counter: 17.5*; Pf growth 96h: inconclusive; Shiga toxin inh: 13.8

How did COc1ccc(NC(=O)CC(C)C)c([N+](=O)[O-])c1 do in these assays?
Pf growth 48h: 30.9%; LmPK inh: 3.3%; CHX counter: -2.0; Pf growth 96h: 0.0%; Shiga toxin inh: 10.3

What do the screens show for `CC(C)(C)c1cc[n+](/C(C(=S)Nc2ccccc2F)=C(/[O-])c2ccc3c(c2)OCCO3)cc1`?
Pf growth 48h: inconclusive; LmPK inh: -4.7%; CHX counter: 22.8*; Pf growth 96h: inconclusive; Shiga toxin inh: 50.4

Results for Cc1cc(OCC(=O)NC2CC(C)(C)NC(C)(C)C2)c2c(C)c(C)c(=O)oc2c1 ?
Pf growth 48h: -16.9%; LmPK inh: -4.3%; CHX counter: 1.0; Pf growth 96h: -11.8%; Shiga toxin inh: -6.7

Results for CCOc1ccc(CCNC(=O)CCC(=O)N2CCOc3ccccc32)cc1OCC ?
Pf growth 48h: 1.5%; LmPK inh: -5.8%; CHX counter: -2.7; Pf growth 96h: 2.4%; Shiga toxin inh: 11.7

How did O=c1c(-c2ccc(Cl)cc2)coc2c(CN3CCCCC3)c(O)ccc12 do in these assays?
Pf growth 48h: 2.94µM*; LmPK inh: -2.3%; CHX counter: 5.4; Pf growth 96h: -25.6%; Shiga toxin inh: 16.8

Results for CCOC(=O)c1ccc(NC(=O)CN(C)S(=O)(=O)c2ccc(OC)cc2)cc1 ?
Pf growth 48h: inconclusive; LmPK inh: -3.2%; CHX counter: 11.1; Pf growth 96h: 10.6%; Shiga toxin inh: 0.5

How did COc1ccc(NC(=O)CCC(=O)N2CCCC2)c([N+](=O)[O-])c1 do in these assays?
Pf growth 48h: -6.3%; LmPK inh: -0.4%; CHX counter: -2.3; Pf growth 96h: -26.0%; Shiga toxin inh: -5.7

What do the screens show for `CCOc1ccc(C(=O)NCC(c2cccs2)N(C)C)cc1` (stereo not drawn)?
Pf growth 48h: 15.7%; LmPK inh: 2.6%; CHX counter: 35.2*; Pf growth 96h: inconclusive; Shiga toxin inh: 28.5*

Results for Cc1cccc(NC(=S)N2CCC(C(=O)c3ccc(F)cc3)CC2)c1C ?
Pf growth 48h: -2.1%; LmPK inh: 7.3%; CHX counter: -0.7; Pf growth 96h: 29.2%; Shiga toxin inh: 18.3

Results for CSc1ncc(C(=O)Nc2ccccc2F)c(-c2ccccc2)n1 ?
Pf growth 48h: -10.3%; LmPK inh: 1.3%; CHX counter: -2.2; Pf growth 96h: -12.9%; Shiga toxin inh: -3.7

What do the screens show for `Cc1cc(C)cc(C(=O)NC(=S)Nc2cccnc2)c1`?
Pf growth 48h: 2.0%; LmPK inh: -7.6%; CHX counter: 13.0; Pf growth 96h: 22.2%; Shiga toxin inh: 28.7

What do the screens show for `CC1(C)Cc2c(ccc3ccccc23)/C(=C/C(=O)N2CCCCC2)N1`?
Pf growth 48h: 10.4µM*; LmPK inh: 3.4%; CHX counter: -4.8; Pf growth 96h: inconclusive; Shiga toxin inh: -12.8

Results for Oc1ccc(Br)cc1/C=N/n1cnc2ccccc21 ?
Pf growth 48h: 3.29µM*; LmPK inh: 2.2%; CHX counter: 41.2*; Pf growth 96h: 2.33µM*; Shiga toxin inh: 60.2*

What do the screens show for `O=C(N/N=C/c1ccc(Br)cc1)c1ccc(F)cc1`?
Pf growth 48h: inconclusive; LmPK inh: -3.5%; CHX counter: 34.6*; Pf growth 96h: 29.8%; Shiga toxin inh: 47.2*

How did Cc1ccc(N2C(=O)N(CC(=O)Nc3cc(Cl)ccc3C)C(=O)C2C)cc1 (stereo not drawn) do in these assays?
Pf growth 48h: inconclusive; Pf growth 96h: 54.0%

Screening data (PubChem)
